The source of these data is PubChem BioAssay AID1740 (National Center for Advancing Translational Sciences (NCATS), 2009).

Records with an inconclusive call do not appear. A call without a number means that no potency is given here. Activity calls are given as the source filed them. The call rests on the fitted dose curve; in most records, active means well fitted activation curve with a large enough effect; inconclusive means small, poorly fitted or top-dose-only effect; inactive means no such curve, though single readings can be large or run the other way.

This experiment is described as follows: Confirmation Concentration-Response Assay for Enhancers of SMN2 Splice Variant Expression. Conditions: HEK293 SMN2-exon7-luciferase splicing reporter, luminescence, 30-36 h; series mostly up to 22.7 µM. An excerpt:
NIH Chemical Genomics Center [NCGC] NIH Molecular Libraries Probe Production centers Network [MLPCN] MLPCN Grant: R03 MH084179-01 Assay Submitter (PI): Elliot Androphy NCGC Assay Overview: Spinal muscular atrophy (SMA) is caused by insufficient levels of the survival motor neuron protein SMN. The SMN locus on chromosome 5q13 contains two inverted copies of SMN called SMN1 and SMN2 which are 99% identical at the amino acid level. SMN1 is a fully functional protein and SMN2 skips exon 7 90% of the time. Skipping of exon 7 produces non-functional protein product. 10% of the SMN2 protein includes exon 7 and is fully functional. In the SMA disease state, mutations in the SMN1 locus are the cause of the disease state. Because only 10% of SMN2 is of the fully functional form, it is not sufficient to overcome the deficiency produced by the loss of the SMN1 product. A therapy that either increase the amount of SMN2 product made or to increase the inclusion of exon 7 has been proposed for the treatment of SMA. We have designed an assay to identify small molecules that can increase the amount of functional SMN2 product by appending a luciferase reporter gene after the native SMN2 gene, such that inclusion of exon 7 in the expressed product places the luciferase sequence in frame, thus generating functional luciferase enzyme.
NCGC Assay Protocol Summary: This screen utilizes a luciferase reporter gene assay, combining the promoter with the major portion of the native SMN2 cDNA (exons 1 -7, intron 8 , exon 8 fused to luciferase) stably expressed in HEK293 cells. Compounds that increase luciferase signal presumably enhance expression of the functional SMN2 splice variant. Passaging media contained DMEM w/ glutamax (+phenol red) 10% FCS, 1x pen/strep, 200 ug/ml hygro, 1x sodium pyruvate. Assay media contained DMEM w/ glutamax (-phenol red) 10% FCS, 1x pen strep, 1x pyruvate Sequence, Parameter, Value, Description (1) Cells, 5 uL, 2000 cells/well, 1536 TC treated White solid bottom plate (2) Time, 10-12 hours, 37C 5% CO2 (3) Compound, 23 nl, MLSMR Library (4) Control Compound, 23 nL, Sodium butyrate st 4.5mM (final) conc (5) Time, 30-36 hours, 37C 5% CO2 (6) Reagent, 3 ul, One Glo (TM) from Promega (7) Time, 5-15 minutes, Room temp (8) Detector, Viewlux: luminescent read, 60 second integration, high speed 2x binning Keywords: Spinal muscular atrophy, SMA, SMN2, high throughput screening, MLSMR, MLPCN, NIH Roadmap, qHTS and NCGC
On to `C[C@@H]1O[C@@H](O[C@H]2C[C@@H](O)[C@]3(CO)[C@H]4[C@H](O)C[C@]5(C)[C@@H](C6COC(=O)C6)CC[C@]5(O)[C@@H]4CC[C@]3(O)C2)[C@H](O)[C@H](O)[C@H]1O` (some centres undefined), for which the Potency result is “inactive”.
Under `CCc1ccc2nc(N3CCC(C(=O)N4CCC5(CC4)OCCO5)CC3)sc2c1` stands “inactive”.
For `O=C(C1CCN(c2nc3ccc(Br)cc3s2)CC1)N1CCC2(CC1)OCCO2`, the Potency entry was “inactive”.
With `COc1ccc(CNC(=O)c2ccc(C(C)C)cc2)cc1`, the Potency is 5.01 µM (active).
